Screen size: about 220,000 compounds; about 8,200 (3.7%) were called active. What follows is part of a selection rich in actives, with near analogues and random picks from the rest. Values without a mark were called inactive.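 The calls were made as follows: active = compounds that reduced the stress-induced luciferase reporter signal by more than about 70% of percent inhibition (limit read from the data); inactive = the rest.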
Assay: inhibitors of CHOP promoter induction, primary screen, cell-based, unfolded protein response, luciferase reporter (AID 2732);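 also: 0% = tunicamycin plus vehicle and 100% = wells without tunicamycin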
Conditions: CHO-K1 CHOP-promoter luciferase, tunicamycin-induced, 15-18 h; at 10 µM; active compounds read high

Going from O=C(N/N=C/c1c(Cl)[nH]c2ccccc12)c1sc2ccccc2c1Cl to COc1ccccc1NC(=O)CCCc1c[nH]c2ccccc12, the inhibition falls from 44.3% to 0.61%.

Compared with Oc1ccc(N=Cc2c(O)ccc3ccccc23)cc1, O=C(c1cc(-c2ccc(O)cc2)on1)N1CCCc2ccccc21 is lower in inhibition: 40.5% for the first, 40.4% for the second.

Going from CC(NC(=O)c1cc(-c2ccccc2)on1)c1ccccc1 (configuration not stated) to O=C(NCc1ccccc1)c1ccc(S(=O)(=O)Nc2cccc(C(F)(F)F)c2)cc1, the inhibition falls from 58.1% to 26.6%.

Compared with CCCCCCNS(=O)(=O)c1ccccc1Br, CCCC(=O)NC(Nc1ccccc1OC)C(Cl)(Cl)Cl (configuration not stated) is higher in inhibition: 16.4% for the first, 21.3% for the second.

First: CCOC(=O)C1=NN(c2ccc(Cl)cc2)/C(=C/C2=NCCc3cc(OC)c(OC)cc32)S1
Second: COc1ccc(Cl)cc1C(=O)NNC(=O)c1nc2nc(C)cc(C)n2n1
The inhibition of the first is lower: -5.16% for the first, 11.4% for the second.

Going from CCOC(=O)NNc1cc(C(F)(F)F)ccn1 to Cc1ccccc1NC(=O)NCc1ccco1, the inhibition falls from -10.6% to -12.4%.

Going from Cc1onc(-c2c(Cl)cccc2Cl)c1C(=O)NNC(=O)c1c(-c2c(Cl)cccc2Cl)noc1C to CCc1cccc(CC)c1NC(=S)Nc1ccc2cn[nH]c2c1, the inhibition rises from -2.75% to 22.1%.

Going from O=C(/C=C/c1ccc(Cl)cc1)Nc1ccc(S(=O)(=O)Nc2ncccn2)cc1 to C/C(=N/NC(=O)CN1CCN(S(=O)(=O)c2ccc(Br)cc2)CC1)c1ccncc1, the inhibition falls from 15.1% to 10.9%.

First: OC(c1nc2ccccc2[nH]1)C(O)C(O)C(O)c1nc2ccccc2[nH]1 (configuration not stated)
Second: S=C(Nc1cccc(Cl)c1)Nc1ccc2cn[nH]c2c1
The inhibition of the first is higher: 4.88% for the first, -22.9% for the second.

Going from O=C(Cn1c(=O)n(Cc2ccco2)c(=O)c2ccccc21)NCC1CCCO1 (configuration not stated) to Cc1ccc(N2C(=O)CC(N3CCSCC3)C2=O)c(C)c1 (configuration not stated), the inhibition rises from 19% to 19.1%.

Compound Cc1csc(NC(=S)Nc2cccc(Cl)c2)n1 has an inhibition of -212%.

In the case of Oc1ccc(N=Cc2sc3ccccc3c2Cl)cc1, the inhibition is reported as 81.8% (active).
In the case of O=C(Nc1ccccc1C(F)(F)F)c1cc(-c2ccc(O)cc2)on1, the inhibition is reported as 105% (active).
For CCCCCCCC(=O)NC(Nc1ccccc1OC)C(Cl)(Cl)Cl (configuration not stated), the inhibition was 87.9% (active).
For O=C(/C=C/c1ccc(F)cc1)Nc1cccc(S(=O)(=O)Nc2cccc(C(F)(F)F)c2)c1, the inhibition was 103% (active).
With Cc1ccccc1Cn1c2ccccc2c2cnn(CC(=O)NCc3ccco3)c(=O)c21 the inhibition was 90.4% (active).
In the case of FC(F)(F)c1cccc(NC(=S)Nc2cccc(Cl)c2)c1, the inhibition is reported as 87.2% (active).

— PubChem BioAssay AID2732 (Emory University Molecular Libraries Screening Center, 2010)
